Among all 290,000 compounds or so, about 3,000 (1%) were called active. No stated cut-off is given here; in the data, active means inhibition mostly above about 36% (no sharp cut-off); inactive means mostly below about 34%. For the sample, actives were picked, then their nearest neighbours and some compounds at random.

This experiment can be described thus: inhibition of NOD1-driven NF-kB reporter – cell-based, luminescence, uHTS, primary screen (AID 1578).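 Further: HEK-293T reporter cells stimulated with the NOD1 agonist gamma-tri-DAP.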 The note with it: NOD1-driven NF-kB luciferase reporter cells, at 4 µM, hits give high values.
For `O=C(NNC1=Nc2ccccc2SC1)c1ccccc1F`, the inhibition was 1.9% (inactive). For the compound `CC(c1ccccc1)N1CCn2c(nc3cc(NC(=O)c4cccs4)ccc32)C1` (configuration not stated), the inhibition was 0.3% (inactive). The figure for `CCOc1cc(C2Nc3ccccc3NC3=C2C(=O)CC(C)(C)C3)ccc1O` (configuration not stated) is -14.4% (inactive); for `CC(=O)Nc1ccc(NC(=O)c2nc(S(=O)(=O)Cc3ccccc3)ncc2Cl)cc1` it is 11.7% (inactive); for `Cc1nc2ccccn2c1-c1ccnc(SCc2ccc(Cl)cc2)n1` it is 37.7% (active). Regarding `Cc1c(C(=O)NCCN2C(=O)S/C(=C\c3cccnc3)C2=O)cccc1[N+](=O)[O-]`, the inhibition was 1.5% (inactive).

In the case of `COC(=O)c1ccc(CC(=O)c2nc3ccccc3s2)cc1`, the inhibition was -21.3% (inactive). The figure for `Cn1nc([N+](=O)[O-])c(C(C#N)c2nc3ccccc3n2C)c(Cl)c1=O` (configuration not stated) is 23.7% (inactive). Then `CCSc1nc2ccccc2n1CC(=O)N1CCCCC1`, with 14.8% (inactive). Regarding `COc1ccc(OCC(O)CNC2CCCC2)cc1` (configuration not stated), the inhibition is 5.8% (inactive).

On to `CCc1ccc(N2CN=c3s/c(=C\c4ccccc4)c(=O)n3C2)cc1`, for which the inhibition is -13% (inactive). As for `Cc1cc(C)c(NC(=O)C(C)N2CCCCCC2)c(C)c1` (configuration not stated), the inhibition is 39.1% (inactive). Then `CCOc1ccc(NC(=O)Nc2cc(OCC(F)(F)F)cc(OCC(F)(F)F)c2)cc1`, with -32.9% (inactive); and `Cc1nc2ccccn2c1C(=O)/C=C/c1cccc([N+](=O)[O-])c1`, with 101% (active); and `Cc1cccc(/C=C2\CCC(=C3SCCCS3)C2=O)c1`, with 21.6% (inactive). For `COc1ccccc1CNc1nc(C)c(C(C)=O)s1`, the inhibition is 12.6% (inactive). Then `O=C(COC(=O)C12CC3CC(CC(C3)C1)C2)Nc1ccccc1F`, with -23.3% (inactive); and `O=C(COc1ccc2ccc(=O)oc2c1)Nc1ccc(CCO)cc1`, with -6% (inactive); and `CCCN(CCC)c1ncnc2c1cnn2-c1ccc(OC)cc1`, with -46.4% (inactive). In the case of `CNCCCC1Sc2ccccc2Oc2ccccc21` (configuration not stated), the inhibition was -31.7% (inactive). The figure for `Oc1[nH]c2c(Cl)cc(Cl)cc2c1N=NC(=S)NCC1CCCO1` (configuration not stated) is 104% (active); for `Cc1nnc2sc(-c3ccc(-c4ccc(Cl)c(C(F)(F)F)c4)o3)nn12` it is -9.3% (inactive); for `COc1ccc(NC(=O)C2CC(=O)OC2c2ccccc2)cc1` (configuration not stated) it is -23.5% (inactive). Regarding `CC(C)c1cc(C(=O)O)on1`, the inhibition was -10.1% (inactive). As for `COc1ccc(NC(=O)CSc2nc3nc(-c4cccs4)cc(C(F)(F)F)c3c(=O)[nH]2)c(OC)c1`, the inhibition is 31.6% (inactive). The figure for `O=C(c1ccc(F)cc1)C(CN1CCOCC1)c1ccccc1` (configuration not stated) is 67.3% (active). On to `C=C1/C(=C\C=C2/CCC[C@]3(C)[C@@H]([C@H](C)CCCC(C)(C)O)CC[C@@H]23)C[C@@H](O)C[C@@H]1O`, for which the inhibition is 65.6% (active). Then `C[C@@H]1C[C@@H]2OC(=O)[C@]3(C)[C@H]2[C@@H](OC3(C)O)[C@]2(C)C(=O)C=C[C@H]12` (some centres not stated), with -7.5% (inactive).

For the compound `Cc1ccccc1OCC(=O)N/N=C/c1c(C)nn(-c2ccccc2)c1Cl`, the inhibition is -26.9% (inactive). `CC(C)Nc1nnc(SCC(=O)Nc2ccc3c(c2)C(=O)c2ccccc2C3=O)s1`: the inhibition is 83.7% (active). The figure for `Cc1cc(C)nc(SCc2nnc(SCC(=O)Nc3c(C)cccc3C)o2)n1` is -14% (inactive). As to `CC(=O)Nc1ccc(NC(=O)CCOc2cc(C)ccc2C)cc1`, the inhibition was 46.4% (inactive). Then `Cc1sc2nc[nH]c(=S)c2c1-c1ccccc1`, with 99.2% (active); and `Cc1ccc(S(=O)(=O)NCCNC(=O)c2ccccc2)cc1`, with -16.6% (inactive); and `CCNc1nc(NCC)n2c(SCC(=O)Nc3ccccc3[N+](=O)[O-])nnc2n1`, with -16.6% (inactive). The figure for `O=C(O)c1ccc(/C=C2\CCCc3c2nc2ccccc2c3C(=O)O)cc1` is -24% (inactive).

On to `CCC(=O)c1ccc(OCC(=O)NC2(C#N)CCCCC2)cc1`, for which the inhibition is -14.9% (inactive). The figure for `COc1cccc(C(=O)Nc2ccc(S(=O)(=O)Nc3nccc(C)n3)cc2)c1` is -16.6% (inactive). On to `CCN(CC)CCn1c(=N)n(CC(O)c2ccco2)c2ccccc21` (configuration not stated), for which the inhibition is 62% (active). As for `CCN(CC)S(=O)(=O)c1ccc2oc(C(=O)NCCCN3CCOCC3)c(C)c2c1`, the inhibition was -9.1% (inactive). Turning to `CCOc1ccc(/C=C/c2nc(C#N)c(NCCCN(C)C)o2)cc1`, the inhibition was 2.8% (inactive). As to `Cc1cc(OC(=O)c2ccccc2)n(CCC#N)n1`, the inhibition was 6.7% (inactive). The figure for `CC(C)(C)OC(=O)N1CCC(CC2CC(c3cccc(Br)c3)=NO2)(C(=O)O)CC1` (configuration not stated) is -12.7% (inactive); for `COc1cc(NC(=O)CNc2cccc(S(=O)(=O)N3CCCC3)c2)cc(OC)c1` it is -2.7% (inactive); for `O=C(C[N+]1(CC#Cc2ccccc2)CCCCC1)c1ccccc1` it is 47.4% (active). Then `CN(c1ccccc1)S(=O)(=O)c1ccc(Cl)c(C(=O)Nc2ccc(-c3nc4ccccc4[nH]3)cc2)c1`, with 4.8% (inactive). Then `O=S(=O)(/N=C(/NC(=S)Nc1ccccc1)c1ccccc1)c1ccc(Cl)cc1`, with -32.1% (inactive); and `O=C(Nc1ccc(Oc2cccc(C(F)(F)F)c2)nc1)c1ccccc1`, with 10.3% (inactive); and `CC1=CC(=C2C(=O)c3ccccc3C2=O)C=C(C)O1`, with -62.6% (inactive).

For `CN(C)S(=O)(=O)c1cccc(NC(=O)c2cc3ccccc3o2)c1`, the inhibition was -40.6% (inactive). The figure for `Cc1c(CBr)[n+](=O)c2c(n1[O-])C(Br)CCC2Br` (configuration not stated) is -9.7% (inactive); for `COc1ccccc1OC(=O)C1CC(=O)N(c2ccc(Cl)cc2)C1` (configuration not stated) it is -7.8% (inactive).

Regarding `O=C(Nc1ccccc1C(=O)O)c1ccc(Br)c(S(=O)(=O)NCc2ccccc2)c1`, the inhibition is -0.6% (inactive). Then `Cc1nc2ccccc2c(=O)n1N`, with -11.6% (inactive); and `COc1ccc(CNC(=O)CCSCc2ccccc2C)cc1`, with 49.7% (active). For `COc1ccc(Cn2c(=O)[nH]c3cc(C(=O)N4CCN(c5ccccn5)CC4)ccc3c2=O)cc1`, the inhibition was -10.7% (inactive). Then `COC(=O)c1cccc(NC(=O)CCSc2ccc(Cl)cc2)c1C`, with -10.1% (inactive).

Turning to `CCCCC/C(=N\NC(=O)Nc1ccccc1)c1ccccc1`, the inhibition was -2.9% (inactive). As for `COc1ncnc2c1oc1nc(C(C)C)c3c(c12)CC(C)(C)OC3`, the inhibition is -12.3% (inactive).

Consider `Cn1ncc2c(O/N=C(\N)c3ccc(C(C)(C)C)cc3)ncnc21`, for which the inhibition is 98.4% (active). Then `CCOC(=O)NNC1CC(=O)N(c2ccccc2)C1=O` (configuration not stated), with -12% (inactive); and `CCOC(=O)Cc1cc(=O)n2[nH]cc(-c3cccc(Br)c3)c2n1`, with 27.2% (inactive). The figure for `CN(C(=O)n1cnc2ccccc21)c1ccccc1` is -29.2% (inactive); for `Cc1ccc(OCCSCc2nnc(NC(=O)Nc3cccc(Cl)c3)s2)cc1` it is 13.6% (inactive); for `CCN(CC(=O)NC(C)(C)C)C(=O)COc1c(Cl)cc(Cl)c2ccc(C)nc12` it is 49.3% (active). Then `Cc1c(CNCc2cccs2)c(C(=O)O)c(C)n1Cc1ccccc1`, with 8.7% (inactive); and `O=C1/C(=C/c2cccnc2)CC/C1=C\c1cccnc1`, with 5.4% (inactive). Regarding `CN(Cc1ccc(Cl)s1)C(=O)CCl`, the inhibition is 99.8% (active). Then `COc1ccc(/C=N/NC(=O)CCC(=O)Nc2ccccc2)cc1OC`, with -8.6% (inactive). The figure for `CCOC(=O)c1[nH]cnc1C(=O)Nc1ccc([N+](=O)[O-])cc1` is -7.2% (inactive); for `CCN(CC)C(=S)SC1CCCCN(C(=O)c2ccccc2)C1=O` (configuration not stated) it is 65.6% (active). In the case of `COC(=O)c1cc(CSc2ncnc3sccc23)oc1C`, the inhibition was -1.8% (inactive). Regarding `O=C(Nc1ccc(C(=O)N2CCOCC2)cc1)Nc1cccc(C(F)(F)F)c1`, the inhibition was 60% (active).

Take `COc1ccc(NC(=S)NC(NC(C)=O)C(Cl)(Cl)Cl)c([N+](=O)[O-])c1` (configuration not stated): the inhibition is -5.3% (inactive). The figure for `O=[N+]([O-])c1cccc(CN2CCCCCC2)c1` is 82.1% (active); for `CCc1c(C)nc(Nc2nc(C)c3cc(OC)ccc3n2)[nH]c1=O` it is -42.8% (inactive). Then `CC(=O)c1c(C)nn(CC(O)COc2ccc3ccccc3c2)c1C` (configuration not stated), with -16.4% (inactive); and `CCC(C)C(NC(=O)CCC(=O)OCC(=O)[C@@]1(O)CCC2[C@@H]3CCC4=CC(=O)C=C[C@]4(C)C3[C@@H](O)C[C@@]21C)C(=O)O` (some centres not stated), with -4.9% (inactive).

Regarding `COc1ccc(/C=C/C(=O)O/N=C(\N)c2cccnc2)cc1OC`, the inhibition is -10% (inactive). In the case of `CNC(=S)NNC(=O)c1sc2cc(C(F)(F)F)cnc2c1-c1ccccn1`, the inhibition was -34.8% (inactive). The figure for `O=C(c1ccc(-c2nc3ccccc3s2)s1)N1CCOCC1` is 82.9% (active); for `CN(C)c1ccc(NC(=O)C(=O)C2C(=O)Nc3ccccc32)cc1` (configuration not stated) it is -9.3% (inactive).

For the compound `O=C(NNC1=NCCC1)c1ccc(Br)cc1`, the inhibition was 6.7% (inactive). The figure for `O=C1CC(c2ccc(F)cc2)C2=C(CCCC2=O)N1` (configuration not stated) is -5.5% (inactive). On to `Cc1c(C#N)c(NC(=O)C(C)C)n(Cc2ccccc2)c1C`, for which the inhibition is -2.8% (inactive). The figure for `Cn1ncc(Cl)c1C(=O)N/N=C/c1cccc(OC2CSC2)c1` is -1.4% (inactive); for `O=C(Nc1ccc(N2CCN(C(=O)c3ccccc3)CC2)cc1)c1ccc2c(c1)OCCO2` it is 31.2% (inactive); for `Cn1c(SCC(=O)NCCc2ccccc2)nnc1-c1ccncc1` it is -5.8% (inactive). The figure for `Cn1c(O)c(C=Nc2ccc(Br)cc2)sc1=O` is 53.6% (active); for `COC(=O)C1C2C=CC3(CN(CCc4ccccc4)C(=O)C13)O2` (configuration not stated) it is -14.5% (inactive).

Consider `O=C(NCC1CCCO1)c1cc2c([nH]c3ccccc32)c(-c2cccc(Cl)c2)n1` (configuration not stated), for which the inhibition is 73.1% (active). Then `O=C(Nc1cccc(NC(=O)c2cccs2)c1)c1ccc(Br)o1`, with -17.2% (inactive); and `COc1ccc(C(=O)c2coc3ccc(O)c(CN4CCCCC4)c23)cc1`, with 9.4% (inactive). The figure for `Cc1ccc(C)c2c1sc(=NC(=O)CN1C(=O)CCC1=O)n2C` is 1.3% (inactive); for `CCOc1ccc(CC2NCCc3cc(OCC)c(OCC)cc32)cc1OCC` (configuration not stated) it is -27.9% (inactive); for `CC1CCCC(C)N1C(=O)c1cccc2c1-c1ccccc1/C2=N/O` (configuration not stated) it is 75.8% (active). The figure for `COc1ccc(-c2nsc3c(N4CCCCC4)ncnc23)cc1` is 46.2% (inactive).

A word on the inhibition: it is the drop in the measured response relative to a control, in per cent.
